Assay results taken from PubChem BioAssay (NCATS).
Records with an inconclusive call do not appear. Activity calls are given as the source filed them. Unless noted, calls come from the whole dose curve; as a rule, active = well fitted curve in the direction sought with a large enough effect; inconclusive = small, poorly fitted or top-dose-only effect, or another doubt; inactive = no such curve, though single readings can be large; an effect the other way counts as inactive or inconclusive.

Columns and labels:
[1] = molecular target: Cytochrome P450 3A4 (Homo sapiens) (UniProt P08684); assay: qHTS Assay for Inhibitors and Substrates of Cytochrome P450 3A4 (AID 884); note: % is set by controls: 0 for no effect and ±100 for the full control effect; nearly all actives have a fitted effect of over 50% in size
Procedure, shortened: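 Luminescent readout of luciferin produced by CYP3A4 (20 nM) dealkylation of Luciferin-PPXE, 25 uM (its KM). NADPH-driven reaction ran 60 min at RT after 10 min compound preincubation; data scaled to 57 uM ketoconazole as 100% inhibition.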

[2] = Confirmation and Secondary Assay for Modulators of Hemoglobin Beta Chain Splicing at IVS2 654 locus (AID 910);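 note: HeLa cells stably carrying EGFP split by mutant beta-globin IVS2-654 intron; % of control where 0% means no effect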
Procedure, shortened: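 HeLa cells stably expressing EGFP interrupted by β-globin IVS2-654 intron, seeded overnight in Opti-MEM/2% FCS, then treated 2 days at 37 °C. Restored splicing read as total peak GFP intensity per well by laser scanning cytometry (488 nm excitation, 500–520 nm emission); 500 nM antisense PNA as control.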

[3] = Confirmation and Secondary Assay for Modulators of Hemoglobin Beta Chain Splicing at IVS2 705 locus (AID 930);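 note: HeLa cells stably expressing the EGFP-705 splicing reporter; GFP fluorescence per well restored by corrected splicing of the IVS2-705 intron in EGFP; % of control where 0% means no effect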
Procedure, shortened: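 First, HeLa EGFP-705 cells are seeded at 500/well in Optimem with 2% FCS and left overnight. Next, compound or DMSO is added for 2 days. Finally wells are laser-scanned and total peak GFP intensity scored.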

[4] = molecular target: ATP-dependent 6-phosphofructokinase (Trypanosoma brucei brucei) (UniProt O15648); assay: qHTS Assay to Find Inhibitors of T. brucei phosphofructokinase: hit validation (AID 492961);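 note: luminescence reports ADP formed as PFK phosphorylates fructose-6-phosphate with ATP; % is set by controls: 0 for no effect and ±100 for the full control effect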
Procedure, shortened: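 Compounds titrated; %activity normalized to 0x and 1x enzyme controls, curve-fitted. Readout: ADP-Glo luminescence after 45 min room-temperature reaction of 1.25 nM PFK, 0.1 mM ATP, 0.5 mM F6P, pH 8.0.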

[5] = molecular target: Ubiquitin carboxyl-terminal hydrolase 1 (Homo sapiens) (UniProt O94782); assay: Inhibitors of USP1/UAF1: Pilot qHTS (AID 504865);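 note: rhodamine fluorescence freed from ubiquitin-rhodamine substrate followed over time; top concentration of the series differs between compounds; % is set by controls: 0 for no effect and ±100 for the full control effect; nearly all actives have a fitted effect of over 35% in size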
Procedure, shortened: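 Kinetic fluorescence assay: 1nM USP1/UAF1, 15 min compound preincubation, then 150nM Ub-Rho; 480/540 nm.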

[6] = molecular target: Luciferin 4-monooxygenase (Photinus pyralis) (UniProt P08659); assay: Biochemical firefly luciferase enzyme assay for NPC (AID 624030);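 note: purified P. pyralis luciferase at 10 nM with luciferin and ATP substrate; 0% = DMSO and -100% = full luciferase inhibition by PTC124 control; nearly all actives have a fitted effect of over 70% in size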
Procedure, shortened: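 Purified P. pyralis luciferase at 10 nM in 50 mM Tris Acetate (final), luminescence read within 5 minutes of enzyme addition to compounds. Activity normalised to PTC124 versus DMSO; concentration-response curves classed by r2, magnitude and activity.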

[7] = S16 Schwann cell viability assay (CellTiter-Glo assay) (AID 624031);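 note: native untransfected S16 rat Schwann cells; plate controls were DMSO-treated cells for no effect and cell-free wells for full effect; nearly all actives have a fitted effect of over 70% in size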
Procedure, shortened: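 Counter-screen for cytotoxicity: parental S16 rat Schwann cells lacking the PMP22 reporters, treated 24 h with compound, viability from cellular ATP by CellTiter-Glo luminescence, normalized to DMSO (0%) and no-cell wells.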

[8] = S16 Schwann cell PMP22 intronic element firefly luciferase assay (AID 624032);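 note: plate controls were DMSO for no effect and PTC124 positive control mean for full effect; nearly all actives have a fitted effect of over 30% in size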
Procedure, shortened: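 Rat S16 Schwann cells stably carrying firefly luciferase driven by a PMP22 intronic element, in 10% FBS, treated 24 h at 37 C. ONE-Glo luminescence normalized to PTC124 control and DMSO (0%); curves classed by r2, magnitude and activity.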

[9] = NCATS anti-infectives library activity on HEK293 viability as a counter-qHTS vs the C. elegans viability qHTS (AID 1745854); note: potency is the fitted concentration of half-maximal effect
Procedure, shortened: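 CellTiter-Glo luminescence, read on a CCD imager, scored viability of HEK293 cells after 24 hr compound exposure at 37C. Library tested in several concentrations, 1:5 steps, up to 41.7 uM; digitonin served as control.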

[10] = NCATS anti-infectives library activity on the primary C. elegans qHTS viability assay (AID 1745855; calls by dose curve; note: potency is the fitted concentration of half-maximal effect)
Procedure, shortened: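 Titration-based screen in worms: eggs hatched overnight in M9, L1 larvae fed TOP10 capsules in S medium with compound, incubated 21 °C for 7 days; fluorescent objects gated by size and intensity at days 0, 3 and 7.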

[11] = molecular target: Glutathione peroxidase 1 (Homo sapiens) (UniProt P07203); assay: Primary qHTS Assay for Inhibitors of Recombinant Selenoprotein Glutathione Peroxidase 1 (GPX1) (AID 1845191); note: nearly all actives have a fitted effect of over 65% in size
Procedure, shortened: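 GR-coupled readout: NADPH consumption tracked by fluorescence, ex 340/em 450 nm, at t=0 and after 15 min at RT. Final mix 10 nM GPX1, 1 mM GSH, 0.5 mM CHP, 0.5 mM NADPH, 100 nM GR, 0.01% BSA, following 30 min enzyme–compound preincubation.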

[12] = molecular target: Phospholipid hydroperoxide glutathione peroxidase GPX4 (Homo sapiens) (UniProt P36969); assay: Primary qHTS Assay for Inhibitors of Recombinant Selenoprotein Glutathione Peroxidase 4 (GPX4) (AID 1845192); note: nearly all actives have a fitted effect of over 65% in size
Procedure, shortened: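 Steps: GPX4 plus compound, 30 min RT; add GR/GSH/NADPH master mix; start with cumene hydroperoxide; read 340/450 nm fluorescence at 0 and 15 min. Finals were 200 nM GPX4, 1 mM GSH, 0.5 mM CHP, 0.5 mM NADPH, 100 nM GR.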

[13] = qHTS profiling for inhibitors of Plasmodium falciparum proliferation (AID 504749); note: nearly all actives have a fitted effect of over 60% in size; note: potency is the fitted concentration of half-maximal effect;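 for activity, negative = inhibition: 0% = DMSO vehicle and full inhibition = artemisinin control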; details: P. falciparum in erythrocytes, SYBR Green DNA, 72 h, at 28.7 µM (top of the series)
Procedure, shortened: (§1)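 SYBR Green fluorescence (ex 485 nm, em 535 nm) reports parasite DNA after 72 h compound exposure of infected red cells at 0.3% parasitemia, 2.5% hematocrit; signal normalized to 0.29 uM artemisinin and vehicle wells.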

7G8 = assay: as above; details: P. falciparum in erythrocytes, SYBR Green DNA, 72 h; series mostly up to 12.8 µM
Procedure, shortened: as §1

AA1029 = assay: as above; details: P. falciparum in erythrocytes, SYBR Green DNA, 72 h; series mostly up to 28.7 µM
Procedure, shortened: as §1

AS120 = assay: as above; details: P. falciparum in erythrocytes, SYBR Green DNA, 72 h; series mostly up to 28.7 µM
Procedure, shortened: as §1

ATS95 = assay: as above; details: P. falciparum in erythrocytes, SYBR Green DNA, 72 h; series mostly up to 28.7 µM
Procedure, shortened: as §1

C2A = assay: as above; details: P. falciparum in erythrocytes, SYBR Green DNA, 72 h; series mostly up to 28.7 µM
Procedure, shortened: as §1

CP185 = assay: as above; details: P. falciparum in erythrocytes, SYBR Green DNA, 72 h; series mostly up to 28.7 µM
Procedure, shortened: as §1

CP192 = assay: as above; details: P. falciparum in erythrocytes, SYBR Green DNA, 72 h; series mostly up to 28.7 µM
Procedure, shortened: as §1

CP201 = assay: as above; details: P. falciparum in erythrocytes, SYBR Green DNA, 72 h; series mostly up to 28.7 µM
Procedure, shortened: as §1

CP203 = assay: as above; details: P. falciparum in erythrocytes, SYBR Green DNA, 72 h; series mostly up to 28.7 µM
Procedure, shortened: as §1

CP211 = assay: as above; details: P. falciparum in erythrocytes, SYBR Green DNA, 72 h; series mostly up to 28.7 µM
Procedure, shortened: as §1

CP215 = assay: as above; details: P. falciparum in erythrocytes, SYBR Green DNA, 72 h; series mostly up to 28.7 µM
Procedure, shortened: as §1

CP217 = assay: as above; details: P. falciparum in erythrocytes, SYBR Green DNA, 72 h; series mostly up to 28.7 µM
Procedure, shortened: as §1

CP238 = assay: as above; details: P. falciparum in erythrocytes, SYBR Green DNA, 72 h; series mostly up to 28.7 µM
Procedure, shortened: as §1

CP247 = assay: as above; details: P. falciparum in erythrocytes, SYBR Green DNA, 72 h; series mostly up to 28.7 µM
Procedure, shortened: as §1

Chain of ATP-dependent 6-phosphofructokinase (Trypanosoma brucei brucei) (O15648 whole entry, looked up): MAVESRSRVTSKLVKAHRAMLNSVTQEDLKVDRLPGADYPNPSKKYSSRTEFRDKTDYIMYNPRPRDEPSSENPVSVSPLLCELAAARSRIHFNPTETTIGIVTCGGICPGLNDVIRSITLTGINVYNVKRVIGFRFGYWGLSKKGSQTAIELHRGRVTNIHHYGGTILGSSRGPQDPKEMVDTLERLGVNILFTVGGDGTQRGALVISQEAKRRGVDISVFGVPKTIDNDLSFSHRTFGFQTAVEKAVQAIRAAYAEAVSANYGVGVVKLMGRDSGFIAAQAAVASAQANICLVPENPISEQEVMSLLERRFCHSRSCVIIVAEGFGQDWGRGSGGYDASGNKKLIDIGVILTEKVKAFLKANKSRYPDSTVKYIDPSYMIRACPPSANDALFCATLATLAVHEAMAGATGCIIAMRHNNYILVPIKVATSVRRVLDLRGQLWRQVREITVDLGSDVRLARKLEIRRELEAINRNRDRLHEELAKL
Chain of Ubiquitin carboxyl-terminal hydrolase 1 (Homo sapiens) (O94782 whole entry, looked up): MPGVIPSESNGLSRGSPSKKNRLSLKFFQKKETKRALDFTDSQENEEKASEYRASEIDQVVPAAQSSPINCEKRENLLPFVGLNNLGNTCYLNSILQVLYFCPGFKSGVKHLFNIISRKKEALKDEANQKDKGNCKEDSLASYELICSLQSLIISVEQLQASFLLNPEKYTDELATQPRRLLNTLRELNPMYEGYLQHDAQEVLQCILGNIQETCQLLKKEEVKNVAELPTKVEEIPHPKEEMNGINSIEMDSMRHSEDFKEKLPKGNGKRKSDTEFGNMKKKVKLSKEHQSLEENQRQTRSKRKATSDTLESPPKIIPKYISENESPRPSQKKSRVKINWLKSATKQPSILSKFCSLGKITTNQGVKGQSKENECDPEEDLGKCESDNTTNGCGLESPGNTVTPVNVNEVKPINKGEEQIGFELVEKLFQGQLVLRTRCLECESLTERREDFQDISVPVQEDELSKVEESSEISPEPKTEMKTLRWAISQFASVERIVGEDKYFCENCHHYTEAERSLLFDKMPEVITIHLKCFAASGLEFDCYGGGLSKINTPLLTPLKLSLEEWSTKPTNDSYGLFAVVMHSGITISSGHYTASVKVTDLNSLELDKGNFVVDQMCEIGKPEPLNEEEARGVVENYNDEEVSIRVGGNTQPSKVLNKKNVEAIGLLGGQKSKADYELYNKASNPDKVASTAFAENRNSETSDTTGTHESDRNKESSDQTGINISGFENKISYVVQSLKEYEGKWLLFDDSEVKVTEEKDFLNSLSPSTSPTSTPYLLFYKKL
Chain of Phospholipid hydroperoxide glutathione peroxidase GPX4 (Homo sapiens) (P36969 whole entry, looked up): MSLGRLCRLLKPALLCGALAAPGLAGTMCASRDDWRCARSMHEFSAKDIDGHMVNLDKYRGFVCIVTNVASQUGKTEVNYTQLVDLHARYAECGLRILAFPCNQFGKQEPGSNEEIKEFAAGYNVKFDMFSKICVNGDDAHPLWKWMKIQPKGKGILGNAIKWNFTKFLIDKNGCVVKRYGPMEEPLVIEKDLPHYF
Chain of Cytochrome P450 3A4 (Homo sapiens) (P08684 whole entry, looked up): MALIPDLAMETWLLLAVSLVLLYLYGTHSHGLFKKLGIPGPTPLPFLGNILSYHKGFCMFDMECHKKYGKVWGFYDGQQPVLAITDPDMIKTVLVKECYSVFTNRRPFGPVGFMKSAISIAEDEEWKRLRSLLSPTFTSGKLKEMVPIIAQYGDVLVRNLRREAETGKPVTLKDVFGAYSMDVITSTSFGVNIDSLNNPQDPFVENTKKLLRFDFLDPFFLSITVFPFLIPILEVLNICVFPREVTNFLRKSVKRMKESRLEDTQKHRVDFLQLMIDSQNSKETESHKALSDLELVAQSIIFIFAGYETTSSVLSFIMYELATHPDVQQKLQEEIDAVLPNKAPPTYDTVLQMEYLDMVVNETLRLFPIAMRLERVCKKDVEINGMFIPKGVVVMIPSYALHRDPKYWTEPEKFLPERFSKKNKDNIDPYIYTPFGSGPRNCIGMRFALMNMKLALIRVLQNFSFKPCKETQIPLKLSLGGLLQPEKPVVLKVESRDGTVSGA
Chain of Luciferin 4-monooxygenase (Photinus pyralis) (P08659 whole entry, looked up): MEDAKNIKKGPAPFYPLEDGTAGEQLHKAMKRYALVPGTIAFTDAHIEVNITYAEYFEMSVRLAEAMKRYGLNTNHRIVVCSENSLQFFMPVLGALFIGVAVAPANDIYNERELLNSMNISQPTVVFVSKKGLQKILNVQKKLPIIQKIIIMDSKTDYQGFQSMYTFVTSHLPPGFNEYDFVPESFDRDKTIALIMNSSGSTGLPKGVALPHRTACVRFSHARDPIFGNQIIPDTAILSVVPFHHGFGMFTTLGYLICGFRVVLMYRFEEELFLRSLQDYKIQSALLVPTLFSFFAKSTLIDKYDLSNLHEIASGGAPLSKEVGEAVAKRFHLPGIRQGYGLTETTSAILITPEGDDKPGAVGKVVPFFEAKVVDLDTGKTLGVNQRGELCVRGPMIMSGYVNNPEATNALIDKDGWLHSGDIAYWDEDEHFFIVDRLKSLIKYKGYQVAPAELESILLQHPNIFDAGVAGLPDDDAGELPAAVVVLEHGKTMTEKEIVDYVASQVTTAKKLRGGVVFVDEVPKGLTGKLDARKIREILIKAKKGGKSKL
Chain of Glutathione peroxidase 1 (Homo sapiens) (P07203 whole entry, looked up): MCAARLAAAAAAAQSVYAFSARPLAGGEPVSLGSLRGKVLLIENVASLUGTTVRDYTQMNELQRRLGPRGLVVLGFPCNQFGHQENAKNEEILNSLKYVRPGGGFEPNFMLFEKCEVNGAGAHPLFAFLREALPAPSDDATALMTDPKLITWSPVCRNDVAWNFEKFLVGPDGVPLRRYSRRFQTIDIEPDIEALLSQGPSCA

CC(=O)OC1C[C@H](O[C@@H]2C(O)C[C@H](O[C@@H]3C(O)C[C@@H](OC4CC[C@]5(C)C(CCC6C5CC(O)[C@@]5(C)C(C7=CC(=O)OC7)CC[C@@]65O)C4)OC3C)OC2C)O[C@H](C)[C@H]1O[C@H]1OC(CO)C(O)C(O)C1O (stereo partly drawn)
active: Potency [9] 0.199 µM | Potency [10] 8.16 µM | Potency (7G8) 8.91 µM
inactive: Potency [1] | Potency [2] | Potency [3] | Potency [4] | Potency [5] | Potency [6] | Potency [7] | Potency [8] | Potency [11] | Potency [12] | activity, negative = inhibition ([13]; parasite line A) -17.9% | activity, negative = inhibition ([13]; parasite line B) 17.8% | Potency (AA1029) | Potency (AS120) | Potency (ATS95) | Potency (C2A) | Potency (CP185) | Potency (CP192) | Potency (CP201) | Potency (CP203) | Potency (CP211) | Potency (CP215) | Potency (CP217) | Potency (CP238) | Potency (CP247)
